# IDH1 R132H inh – human IDH1 R132H inhibition. AID 602179. 0.093% of 390,000 active. Potency, µM (top dose mostly 76.6 µM), for inactives: at the top dose activity change, negative = inhibition, most hits filed as inhibitors. O75874. IDH1-R132H enzyme, NADPH consumption, diaphorase/resazurin fluorescence; further: nearly all actives have a fitted effect of over 65% in size
#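 IDH1-R132H (0.5 ug/mL dispensed) in pH 7.5 Tris buffer was preincubated 30 min with compound, then given a substrate mix of 0.016 mM NADPH and 2 mM alpha-KG for 80 min at room temperature; remaining NADPH was read by diaphorase/resazurin fluorescence.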
# PLK1 PBD block – blocks phosphopeptide binding to human PLK1 polo-box domain | P53350 | Plk1 PBD binding of FITC phosphopeptide, fluorescence polarization | Potency, µM, for the others: max response, negative = inhibition, hits mostly inhibitors | 2.8% of 360,000 active; further: series mostly up to about 57 µM; nearly all actives have a fitted effect of over 65% in size
# Target sequence (P53350 whole entry, looked up, the tested form may be a part): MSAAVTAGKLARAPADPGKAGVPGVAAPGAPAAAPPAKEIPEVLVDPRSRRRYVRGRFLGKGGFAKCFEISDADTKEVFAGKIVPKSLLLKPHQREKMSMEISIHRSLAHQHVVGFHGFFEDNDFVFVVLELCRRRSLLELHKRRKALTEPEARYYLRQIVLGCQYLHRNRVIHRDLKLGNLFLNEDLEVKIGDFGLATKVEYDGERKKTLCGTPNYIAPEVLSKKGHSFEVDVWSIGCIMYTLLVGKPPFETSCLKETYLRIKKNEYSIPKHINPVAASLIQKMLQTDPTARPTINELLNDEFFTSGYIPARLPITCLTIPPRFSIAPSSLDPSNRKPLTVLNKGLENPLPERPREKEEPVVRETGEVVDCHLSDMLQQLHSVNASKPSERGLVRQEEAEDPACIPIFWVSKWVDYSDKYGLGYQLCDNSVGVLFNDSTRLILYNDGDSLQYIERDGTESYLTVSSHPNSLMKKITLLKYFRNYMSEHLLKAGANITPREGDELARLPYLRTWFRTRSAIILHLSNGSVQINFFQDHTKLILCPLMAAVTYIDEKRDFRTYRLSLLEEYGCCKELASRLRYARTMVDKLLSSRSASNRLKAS
# VDR inhibitor – inhibitors of human vitamin D receptor; AID 504847; Potency, µM, for the others: max response, negative = inhibition, usual class: inhibitors; VDR-SRC2-3 peptide fluorescence polarization, 2 h; 0.93% of 400,000 active; P11473
#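 Two reagent solutions held at 4 deg C in the dark were dispensed, compounds pinned at 23 nl, and the mixture incubated 2 h at room temperature. Read-out: fluorescence polarization of VDR–SRC2-3 peptide binding.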
# TrxR1 substrate – rat thioredoxin reductase 1 substrate activity; Potency, µM (titrated, usually from 114 µM), without a hit: at the highest dose activity change, negative = substrate turnover; purified TrxR1 substrate turnover, NADPH consumption readout; 0.01% of 390,000 active; AID 588456; further: nearly all actives have a fitted effect of over 50% in size
#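 Rat TrxR1, dispensed at 90 nM, was prereduced with 400 uM NADPH (final) for 5 min at ~22 deg C, then incubated with compound 15 min before 400 uM selenite. A first-read NADPH fluorescence drop versus no-compound background flagged substrates.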
# TrxR1 inh – rat TrxR1 inhibition. O89049. recombinant rTrxR1, NADPH fluorescence consumption, selenite substrate. Potency, µM (titrated, usually from 114 µM), for the others: at the highest dose activity change, negative = inhibition, usual class: inhibitors. 1% of 390,000 active. AID 588453; further: nearly all actives have a fitted effect of over 65% in size
#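 Rat TrxR1 (90 nM in the dispensed reagent) was pre-reduced with 400 uM NADPH for 5 min at room temperature, then incubated with compound for 15 min. After 400 uM selenite was added, NADPH fluorescence (Ex 340/Em 450 nm) was followed for 8 min.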
# Sfp PPTase inh – inhibitors of Bacillus subtilis Sfp phosphopantetheinyl transferase; 3.5% of 310,000 active; Biochemical Sfp PPTase activity, qHTS; Potency, µM, for inactives: largest response in the series, negative = inhibition, actives largely listed as inhibitors;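 further: the enzyme is Sfp with the accession as filed and its product quenches rhodamine fluorescence; 0% = enzyme reaction without inhibitor and -100% = no enzyme wells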
#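 Step 1, compound plus 15 nM Sfp-PPTase, 15 min, room temperature. Step 2, add rhodamine-CoA (5 uM) and BHQ-2-YbbR (12.5 uM). Step 3, read 525/598 nm fluorescence at 0 and 30 min.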
# An asterisk follows results filed as active; ? = inconclusive; · = not tested or not shown; [ ] = dose if it differs, or a comment. In the library only some 5.2% were active in any assay of this set; here they are far more common. The call rests on the fitted dose curve; in most records, active means well fitted curve in the direction sought with a large enough effect; inconclusive means small, poorly fitted or top-dose-only effect, or another doubt; inactive means no such curve, though single readings can be large; an effect the other way counts as inactive or inconclusive. Unless noted, on the % scale 0 is the no-effect control and ±100 the full control effect; potency means the concentration at half of the fitted maximal effect.
SMILES,IDH1 R132H inh,PLK1 PBD block,VDR inhibitor,TrxR1 substrate,TrxR1 inh,Sfp PPTase inh
O=C(O)CN1C(=O)C2C3CC(C2C1=O)C1C(c2ccccc2)c2sc(=O)[nH]c2SC31 (stereo not drawn),0.5%,?,-21.3%,-2.2%,-9.8%,-29.1%
Cc1ccccc1N1CCN(C(=S)c2ccc(-c3cccc([N+](=O)[O-])c3)o2)CC1,-1.1%,?,8.1%,-7.7%,-23.7%,-4.9%
Cc1nc(-c2ccccn2)nc(SCC(=O)N2CCOCC2)c1Cl,4.1%,23.8µM*,-8.4%,-1.2%,20.2%,15.8µM*
CN(C)/C=N/c1sc2c(c1C#N)CCCC2,0.0%,-4.4%,-10.0%,-4.0%,-23.0%,44.7µM*
C=CCN1C(=O)/C(=c2\sc3nc(=O)c(Cc4ccccc4)nn3c2=O)c2ccccc21,-5.4%,13.4µM*,?,-10.2%[57.1 µM],?,12.6µM*
N#Cc1ccc2sn(-c3ccccc3)c(=O)c2c1,-1.9%,2.67µM*,·,·,·,·
CN(C)S(=O)(=O)c1ccc2c(c1)N(CC(=O)Nc1ccc(OC(F)(F)F)cc1)C(=O)CS2,-4.7%,·,4.5%,-7.8%[57.1 µM],8.0%[57.1 µM],·
CCCOc1ccc(Br)cc1-c1cc(-c2ccc(Cl)cc2)[nH]c1-c1ccncc1,·,·,·,·,·,38.6%
CC(C)=NOCc1ccc(-c2cn([C@@H]3COC[C@@H]3O)nn2)cc1,·,·,·,·,·,14.1µM*
O=C(O)C12CC3CC(C1)CC(n1ncc(NCc4ccco4)c(Cl)c1=O)(C3)C2,1.6%,1.8%,4.4%,8.5%,?,35.5µM*
CN1CCN(C2=C(Cl)C(=O)N(c3ccc(Cl)c(Cl)c3)C2=O)CC1,-3.5%,26.7µM*,?,4.2%[57.1 µM],15.8µM*,4.3%
COC(=O)C1=C(C)NC(=O)NC1c1ccc(-c2ccccc2Cl)o1 (stereo not drawn),0.9%,18.9µM*,1.7%,7.3%,15.6%[57.1 µM],-20.2%
COc1ccc(CNC(=O)CSc2nnc3c(n2)[nH]c2ccccc23)cc1,9.4%,-1.9%,-0.6%,11.1%[0.0914 µM],17.7%[57.1 µM],-2.3%
COc1cc(CNC2CCCC2)cc(Cl)c1OCc1ccc(F)cc1,3.4%,-4.9%,10.3%,-4.6%,3.9%,-26.1%
CC(C)OC(=O)CNc1n[nH]c(=S)[nH]c1=O,-6.2%,-16.6%,-8.5%,-6.3%,6.3%[57.1 µM],44.7µM*
Cc1[nH]n(C(N)=S)c(=O)c1N=Nc1ccccc1C(F)(F)F,-12.8%,23.8µM*,-7.5%,-17.8%,-11.3%,?
Cc1cc(F)ccc1NC(=O)C(c1ccccc1)N1Cc2ccccc2C1=O (stereo not drawn),7.3%,·,6.9%,-6.7%,5.0%,·
COc1ccc(Br)cc1-c1nc(CCl)cs1,-4.5%,-15.6%,-15.0%,-1.6%,-6.9%,0.5%
Cc1ccc(-n2cc(C(=O)Oc3ccc(F)cc3)c3ccccc3c2=O)cc1,-1.8%,·,-1.3%,1.2%[57.1 µM],-19.2%[57.1 µM],·
O=C(NCc1ccccc1)C(c1cccc2ccccc12)n1c(=O)c(-c2ccccc2)nc2ccccc21 (stereo not drawn),·,-7.7%,·,·,·,·
CS(=O)(=O)c1ccc(C(=O)Nc2nc(-c3ccco3)c(-c3ccco3)s2)cc1,3.5%,-26.9%,?,-19.7%,14.1µM*,·
COc1cccc(-c2oc3c(c2C(=O)OCCN2CCCCC2)C(O)CCC3)c1 (stereo not drawn),·,-4.0%,·,·,·,·
CN(C)c1ccc(/C=C2\C(Cl)=Cc3ccccc32)cc1,·,·,·,-7.8%,-11.1%,·
CC(=O)N1c2ccc(S(=O)(=O)N3CCC(C(=O)Nc4cccc(C(F)(F)F)c4)CC3)cc2CC1C (stereo not drawn),-12.2%,26.7µM*,-18.6%,-13.4%,5.2%,14.6%
COc1ccc(C)cc1-n1cnc2cc(C(=O)NC3CCCC3)ccc21,7.9%,·,19.8%,-4.2%[57.1 µM],16.3%[57.1 µM],·
SMILES,IDH1 R132H inh,PLK1 PBD block,VDR inhibitor,TrxR1 substrate,TrxR1 inh,Sfp PPTase inh
O=C1NN(c2ccccc2)C(=O)/C1=C/c1cccs1,·,·,·,·,·,9.1%
CCOC(=O)c1c(C)[nH]c(C)c1S(=O)(=O)N1CCCC(C(=O)N2CCN(c3ccc(Cl)cc3)CC2)C1 (stereo not drawn),-13.4%,·,12.1%,-2.7%[57.1 µM],5.8%[57.1 µM],·
CC(C)(C)c1cc(-c2csc(Nc3ccccc3)[n+]2Cc2ccc(C(=O)O)cc2)cc(C(C)(C)C)c1O,36.9µM*,21.2µM*,79.4µM*,-5.8%,-6.4%,13.5%
COc1ccc2c(c1)/C(=N/OC(=O)c1cccs1)CCC2,-1.5%,-4.6%,-15.4%,10.1%[57.1 µM],13.0%[57.1 µM],-14.7%
CCCc1cc(=O)[nH]c(SCC(=O)N2CC3(C)CC2CC(C)(C)C3)n1 (stereo not drawn),0.5%,-1.6%,-9.0%,2.7%,33.5%,·
O=C(NC1CCCCC1)C(c1ccc(F)cc1)N(C(=O)Cc1ccsc1)c1ccc(F)cc1 (stereo not drawn),5.2%,-0.3%,4.5%,7.7%,28.0%,13.7%
COc1ccccc1S(=O)Cc1ccc(C(=O)NCc2ccccc2Cl)o1 (stereo not drawn),0.5%,26.7µM*,?,-3.0%,-25.4%,?
CC(=O)Nc1ccc(S(=O)(=O)NC(CC(=O)NCCc2ccccc2)C(C)C)cc1 (stereo not drawn),-6.8%,-6.6%,-0.5%,3.2%,6.5%,4.5%
Cc1oc(-c2ccc(Cl)cc2)nc1CS(=O)CC(=O)NCCc1ccccc1 (stereo not drawn),6.1%,·,12.6%,-8.3%[57.1 µM],-23.0%[57.1 µM],·
Cc1ccc(S(=O)(=O)N2[C@@H](c3ccccc3)C(C(=O)O)=CC[C@H]2c2ccc(Cl)cc2)cc1,3.9%,23.8µM*,?,-3.6%,10.9%,·
Cc1cc(/C=C2\C(=N)N3N=C(S(C)(=O)=O)SC3=NC2=O)c(C)n1Cc1ccccc1,0.0%,26.7µM*,-3.2%,8.2%[57.1 µM],13.5%[57.1 µM],44.7µM*
Cc1[nH]n(C(N)=S)c(=O)c1C(c1ccccc1)C(C#N)C#N (stereo not drawn),5.7%,?,?,2.4%,?,-16.0%
O=[n+]1c2c(n([O-])c3cc(Br)ccc31)CCCC2,7.2%,-1.9%,-7.8%,-14.2%,-20.3%,13.2%
CCOC(=O)CSc1nnc2n(-c3ccccc3)c(=O)c3c4c(sc3n12)CC(C(C)(C)C)CC4 (stereo not drawn),-7.6%,·,1.5%,-7.1%,15.3%,·
COc1ccc(/C(C)=N/NS(=O)(=O)c2cc(C)ccc2C)c(OC)c1,10.8%,?,-8.1%,-1.3%,12.4%[57.1 µM],8.0%
CC(OC(=O)Cn1cnc2ccccc2c1=O)C(=O)NCc1ccccc1 (stereo not drawn),9.2%,-3.9%,-1.3%,6.1%[57.1 µM],14.2%[57.1 µM],·
